ABHD5 PLIN5 PPI – blocks binding of human ABHD5 to perilipin-5. Split G. princeps luciferase complementation, luminescence, 4 h. inhibition, % at 4 µM. 360,000 compounds, 0.78% hits. AID 602281;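 active = inhibition above the mean inhibition across every tested compound plus 3 SD, cut at about 22% in these data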;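 note: 0% = DMSO only wells and the 100% control is not disclosed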
PRMT1 inh – PRMT1 (human) inhibition, primary screen | recombinant PRMT1, activity-based probe fluorescence polarization | inhibition, % at 2.79 µM | 370,000 compounds, 1.3% hits;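 active = inhibition above about 21% made by adding two undisclosed values, limit read from the data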
ALR inh – blocks human ALR sulfhydryl oxidase activity. P55789. purified ALR, DTT oxidation, H2O2 HRP-luminol luminescence. inhibition, % (concentration not given with the values). 290,000 compounds, 3.8% hits. AID 485317;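 active = mean replicate inhibition above about 79%, with every replicate also reaching it, limit read from the data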
Target sequence (P55789 whole entry, looked up): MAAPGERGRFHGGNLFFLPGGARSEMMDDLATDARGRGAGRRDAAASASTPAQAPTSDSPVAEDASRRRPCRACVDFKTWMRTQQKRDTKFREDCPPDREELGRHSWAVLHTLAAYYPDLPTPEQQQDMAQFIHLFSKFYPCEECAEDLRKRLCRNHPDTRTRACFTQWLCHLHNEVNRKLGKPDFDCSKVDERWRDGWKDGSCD
LANA-H2B inh – blocks KSHV LANA binding to histone H2A/H2B. Q9QR71. cell-free LANA-H2A/H2B peptide, fluorescence polarization. inhibition, % (test concentration not listed). 320,000 compounds, 0.6% hits. AID 2629; in the data active = inhibition mostly above about 10%, no sharp cut-off; inactive = mostly below about 6.7%
Rtt109 HAT inh – inhibitors of Candida albicans Rtt109/Vps75 histone acetyltransferase; Q5AAJ8; purified Rtt109/Vps75, ThioGlo CoA-SH fluorescence, 4 h; inhibition, % at 34.9 µM; 330,000 compounds, 0.16% hits; AID 540336;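 active = inhibition of at least 50% in every replicate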
Target sequence (Q5AAJ8 whole entry, looked up): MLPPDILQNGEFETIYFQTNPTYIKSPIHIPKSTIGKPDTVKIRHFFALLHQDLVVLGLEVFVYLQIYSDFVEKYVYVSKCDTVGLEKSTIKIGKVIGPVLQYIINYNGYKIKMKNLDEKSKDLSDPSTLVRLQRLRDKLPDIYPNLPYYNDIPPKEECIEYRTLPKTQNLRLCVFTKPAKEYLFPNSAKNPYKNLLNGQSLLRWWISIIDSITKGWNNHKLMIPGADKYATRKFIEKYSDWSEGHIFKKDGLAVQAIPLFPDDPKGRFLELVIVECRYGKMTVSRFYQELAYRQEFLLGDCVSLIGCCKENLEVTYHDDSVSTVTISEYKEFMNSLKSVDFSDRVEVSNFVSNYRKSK
rCAG RNA binder – binds r(CAG) RNA repeats; inhibition, % at 3 µM; 370,000 compounds, 1.3% hits; r(CAG) RNA repeat, TO-PRO-1 dye displacement fluorescence;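 active = inhibition above the plate cutoff, the mean of all test compounds on that plate plus 3 SD, cut at about 35% in these data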;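 note: 0% = DMSO alone and 100% = 100 µM mitoxantrone as full dye displacement; higher means more dye released from RNA so lower well fluorescence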
The depositor's hits bear a star; u = inconclusive; x = no result given; + = active, no number. In the library only some 5.9% were active in any assay of this set; here they are far more common.

SMILES | ABHD5 PLIN5 PPI | PRMT1 inh | ALR inh | LANA-H2B inh | Rtt109 HAT inh | rCAG RNA binder
CCN(CC)c1ccc(NC(=O)c2cccc(F)c2)c(C)c1 | 1 | 6 | 99* | 2 | 0 | 1
O=[N+]([O-])c1cccc(C(=Nc2ccc(Cl)cc2)NO)c1 | 4 | -2 | 85* | -6 | -4 | 2
CC1=CC(=Nc2c(C)n(C)n(-c3ccccc3)c2=O)C=C(C)C1=O | -1 | -1 | 99* | -3 | 6 | 2
Cc1ccc(NC2CCCN(C(=O)CSc3ccccn3)C2)cc1C (stereo not given) | 3 | 15 | 99* | 1 | 8 | -2
CSc1ccc2[nH]c(=O)cc(C)c2c1 | 1 | 6 | 100* | 6 | -8 | -1
Nc1ncnc2c1ncn2[C@@H]1O[C@H](C(=O)N[C@@H](CCc2ccccc2)C(=O)N2CCN(C(=O)C(F)(F)F)CC2)[C@@H](O)[C@H]1O | x | -2 | x | x | x | 1
COc1cc(CNc2ccc3[nH]c(=O)[nH]c3c2)ccc1OCc1ccccc1 | -11 | 8 | 68 | -1 | 6 | 5
O=c1[nH]cnc2c1nnn2C1OC(CO)C(O)C1O (stereo not given) | 1 | 2 | x | x | x | 0
CN(C)c1ccc(/C(=N\O)c2ccccc2)cc1 | 1 | 4 | 94* | -4 | 6 | 0
CCCn1nnnc1NCc1ccc(N(CC)CC)cc1 | -2 | 1 | 98* | -1 | -2 | -6
CC(/C=N/NC(=O)CSc1nnc(SCc2ccc(C)cc2)s1)=C\c1ccco1 | x | 1 | x | x | x | 11
COc1ccc(-n2cccc2/C=C/[N+](=O)[O-])cc1 | 12 | 17 | x | x | -7 | 21
COc1ccc(N(C)C(=O)c2cc3c(s2)-c2ccc(Cl)cc2S(=O)(=O)C3)c(OC)c1 | 0 | -2 | 0 | 3 | 6 | 6
COc1ccc(N2CCN(C(=O)c3ccccc3N(C)S(=O)(=O)c3ccccc3)CC2)cc1 | 2 | 0 | 90* | 0 | 5 | -7
CN1C(=O)CC(N2CCN(c3ccc(Cl)cc3)CC2)C1=O (stereo not given) | 0 | -2 | 98* | 6 | 0 | -2
Cc1ccc(NCc2n[nH]c(=S)n2-c2ccccc2)cc1 | -10 | -4 | 98* | 2 | -2 | 4
COc1ccc(OCC(=O)N/N=C(\C)c2ccc(OC)cc2)cc1 | -19 | 2 | x | 3 | 3 | -3
CC(=O)N/C(=C\c1ccccc1)C(=O)Nc1ccc(O)cc1 | 3 | 2 | 99* | -3 | 1 | 3
C/C(=N\NC(=O)CCCNc1cccc(C)c1)c1ccncc1 | 3 | -2 | 93* | 6 | -8 | -3
COc1ccc(Nc2nc(-c3ccc4c(c3)NC(=O)CO4)cs2)cc1 | -25 | 10 | -26 | 1 | 1 | 23
CSc1ccc(NC(=O)NCCN2CCc3ccccc3C2)cc1 | 4 | 7 | 98* | 0 | 8 | -1
CC(C)C[C@H]1CN([C@@H](Cc2ccccc2)CN2CCC[C@@H]2CN2C(=O)C(=O)NC[C@@H]2Cc2ccccc2)C(=O)C(=O)N1CC1CCCCC1 | 12 | -6 | x | x | x | 4
COc1ccc(C(CNC(=O)c2oc3c(Cl)cccc3c2C)N2CCCC2)cc1 (stereo not given) | 7 | -3 | 21 | 22* | -4 | -4
CN(C)c1ccc(/C=N/NC(=S)NCc2ccco2)cc1 | -7 | 3 | 98* | -1 | -3 | 5
CC1(C(=O)NS(=O)(=O)C2CC2)CCCN(C(=O)c2ccc(F)cc2Cl)C1 (stereo not given) | -3 | 1 | x | x | x | 0
SMILES | ABHD5 PLIN5 PPI | PRMT1 inh | ALR inh | LANA-H2B inh | Rtt109 HAT inh | rCAG RNA binder
CCOC(=O)[C@@]12CCCC=C1N(CCc1ccc(Cl)cc1)C(=O)[C@H]2CC(=O)NCc1ccc(C)o1 | x | 2 | x | x | x | 8
NNC(=O)CCc1nc2ccc(O)cc2[nH]1 | 10 | -1 | 96* | 13* | 4 | 4
Fc1ccc(N2CCN(C(=S)NCC3CCCO3)CC2)cc1 (stereo not given) | -7 | -1 | 99* | 1 | -7 | -3
CCOC(=O)C1CCN(Cc2ccc(OC)c(C)c2OC)CC1 | 4 | -3 | 2 | -1 | 7 | -5
Cc1cc(C)c(C2=Nn3c(C)nnc3SC2C)cc1C (stereo not given) | -8 | -6 | x | -12 | -8 | -4
CC(C)[C@H](N)c1nnc(SCC(=O)c2ccc(Cl)cc2)o1 | -8 | 1 | 98* | -3 | -9 | 0
CCOC(=O)C1CCCN(C(=S)Nc2ccc(Nc3ccccc3)cc2)C1 (stereo not given) | -8 | 0 | 97* | 0 | 2 | 2
CC(C)CCNC(=S)Nc1ccccn1 | -9 | 6 | 91* | -2 | -27 | -2
Nn1c(SCC(=O)NC2CCCCC2)nnc1-c1cc(-c2ccccc2)n[nH]1 | x | -5 | x | x | x | 0
CC1=C(C(=O)N2CCCCCC2)CC(CC(=O)NCCc2ccccn2)C(=O)N1CCCN1CCCC1=O (stereo not given) | 6 | 2 | x | x | x | 0
CCOC(=O)c1sc2cc([N+](=O)[O-])cc(SCCO)c2c1N | 1 | 0 | -8 | 4 | 0 | 5
CCCCCCN1CCN(C2CN(C3CCCCC3)S(=O)(=O)C2)CC1 (stereo not given) | 5 | 5 | x | x | x | -1
c1ccc(N=NC2=NN(c3ccccc3)CS2)cc1 | -1 | 2 | x | x | x | 7
C=Cc1ccc(C(=O)N(Cc2ccc(F)cc2)C(C(=O)N(C)C2CCCC2)c2ccc(OC)c(OC)c2)cc1 (stereo not given) | x | 3 | x | x | x | 5
CC(C)(C)c1ccc(C(=O)CCCSC2=C(C#N)C(c3ccco3)C3=C(CCCC3=O)N2)cc1 (stereo not given) | -5 | 6 | 3 | -1 | 5 | 9
CCCCC(=O)NNC(=S)NC(=O)c1ccc(C)cc1 | -7 | 9 | 99* | -6 | 8 | 5
CCOc1ccccc1NC(=O)NCCN1CCCCC1 | 1 | -1 | -16 | 15* | 7 | -1
O=C(Nc1sc2c(c1C(=O)O)CCC2)c1ccccc1Cl | -1 | -2 | 45 | 3 | 4 | 12
C[C@@H]1ON(C)[C@H]2C[C@H]3c4cc(-c5ccccc5)ccc4CCN3C[C@@H]12 | x | 2 | x | x | x | 8
COc1ccc(-c2nc(CSCC(=O)NCCC3=CCCCC3)c(C)o2)cc1OC | 4 | 2 | 100* | 0 | 2 | -10
CCn1c(=O)c2cc(C(=O)NCCN3CCOCC3)sc2c2ccccc21 | 3 | 6 | 94* | 0 | 0 | 2
NC1(C(=O)O)CCCCC1c1ccccc1 (stereo not given) | -6 | 0 | x | x | 1 | 0
Cc1ccc(-c2csc(NC(=O)CSc3nc4ccccc4c(=O)n3CCCN(C)C)n2)cc1 | 7 | 5 | 99* | 2 | u | 16

Bioassay records (PubChem)
